According to PubChem BioAssay (NCATS):
Inconclusive results are not listed. Where a call stands in place of a potency, no number is given. Active and inactive are the calls of the source. Calls come from the whole dose curve; as a rule, active = well fitted curve in the direction sought with a large enough effect; inconclusive = small, poorly fitted or top-dose-only effect, or another doubt; inactive = no such curve, though single readings can be large; an effect the other way counts as inactive or inconclusive.

What was measured:
[1] = molecular target: Glutathione peroxidase 1 (Homo sapiens) (UniProt P07203); assay: Primary qHTS Assay for Inhibitors of Recombinant Selenoprotein Glutathione Peroxidase 1 (GPX1) (AID 1845191); note: nearly all actives have a fitted effect of over 65% in size
Sequence of Glutathione peroxidase 1 (Homo sapiens) (P07203 whole entry, looked up): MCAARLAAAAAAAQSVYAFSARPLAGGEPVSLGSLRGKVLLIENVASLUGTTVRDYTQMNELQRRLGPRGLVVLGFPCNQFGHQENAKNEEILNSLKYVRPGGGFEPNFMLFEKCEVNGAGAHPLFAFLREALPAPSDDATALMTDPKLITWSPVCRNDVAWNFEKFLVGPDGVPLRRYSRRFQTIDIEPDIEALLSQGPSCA
Outline: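 10 nM GPX1 + cpd, 30 min RT; start w/ 1 mM GSH, 0.5 mM cumene hydroperoxide, 0.5 mM NADPH, 100 nM GR, 0.01% BSA; buffer 50 mM Tris-HCl pH 7.5, 2 mM EDTA, 150 mM NaCl; Fl 340/450, 0 & 15 min.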

[2] = molecular target: Phospholipid hydroperoxide glutathione peroxidase GPX4 (Homo sapiens) (UniProt P36969); assay: Primary qHTS Assay for Inhibitors of Recombinant Selenoprotein Glutathione Peroxidase 4 (GPX4) (AID 1845192); note: nearly all actives have a fitted effect of over 65% in size
Sequence of Phospholipid hydroperoxide glutathione peroxidase GPX4 (Homo sapiens) (P36969 whole entry, looked up): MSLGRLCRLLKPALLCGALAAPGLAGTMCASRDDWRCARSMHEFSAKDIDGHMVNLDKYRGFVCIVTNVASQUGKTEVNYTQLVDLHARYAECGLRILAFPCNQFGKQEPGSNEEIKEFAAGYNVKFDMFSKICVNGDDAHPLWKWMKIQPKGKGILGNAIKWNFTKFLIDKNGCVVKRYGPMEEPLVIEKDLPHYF
Outline: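 NADPH consumption, followed by fluorescence at 340/450 nm between 0 and 15 min, reports GPX4 activity via coupled glutathione reductase (100 nM). Enzyme 200 nM was pre-exposed to compound 30 min; 0.5 mM cumene hydroperoxide and 1 mM GSH served as substrates.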

[3] = molecular target: Luciferin 4-monooxygenase (Photinus pyralis) (UniProt P08659); assay: Primary firefly luciferase (FLuc) qHTS assay for identification of artifact compounds. (AID 1845220); note: nearly all actives have a fitted effect of over 60% in size; note: potency is the fitted concentration of half-maximal effect
Outline: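 FLuc 10 nM; luciferin 10 uM; ATP 10 uM; Tris-acetate pH 7.6, Mg-acetate 10 mM; 15 min RT preincubation; 5 min reaction; luminescence.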

[4] = test system: Nanoluciferase (engineered Oplophorus gracilirostris luciferase); assay: Primary Nanoluciferase (NLuc) qHTS assay for identification of artifact compounds. (AID 1845222);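 note: NLuc secreted into diluted conditioned medium of S16 cells; series mostly up to about 54 µM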
Outline: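 NLuc from S16 cell medium (1:55) plus test compounds, 15 min, room temperature. Luminescence after Nano-Glo (1:100) addition, 5 min.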

[5] = Primary redox qHTS assay for identification of artifact compounds. (AID 1845223)
Outline: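 Amplex Red (25 uM) and HRP (250 mU/mL) in HBSS, with compounds for 15 min, then 250 uM DTT for 30 min, room temperature, dark. Fluorescence 525/598 nm read; normalized to DMSO and 10 uM DA3003; Hill fit.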

Row | SMILES | Potency [1] | Potency [2] | Potency [3] | Potency [4] | Potency [5]
1 | CC(C)(C)NCCCNC(=O)c1cccc(Br)c1 | inactive | inactive | inactive | inactive | inactive
2 | CC(Cc1cc2c(c(C(N)=O)c1)N(CCCO)CC2)NCCOc1ccccc1OCC(F)(F)F (centres undefined) | inactive | inactive | inactive | inactive | inactive
3 | C=CCC1=C[C@]2(OC)[C@H](C)[C@@H](c3ccc(O)c(OC)c3)O[C@]2(OC)CC1=O | inactive | inactive | inactive | inactive | inactive
4 | COc1ccc(-c2cnc3ccc(NCc4ccc(S(N)(=O)=O)cc4)nn23)cc1OC | inactive | inactive | inactive | inactive | inactive
5 | CC(=O)O[C@H]1C[C@@](O)(C(C)C)C2[C@@H](OC(=O)c3ccc(O)cc3)C[C@@]3(C)O[C@H]3C[C@]21C (some centres undefined) | inactive | inactive | inactive | inactive | inactive
6 | C=C(F)c1sc(CNCCCNc2cc(=O)c3ccccc3[nH]2)c(C)c1Br | inactive | inactive | inactive | inactive | inactive
7 | C[C@H]1O[C@@H](O[C@H]2CC[C@@]3(C)C(CC[C@]4(C)C3CC=C3C5CC(C)(C)CC[C@]5(C(=O)O)CC[C@]34C(=O)O)C2(C)C)[C@H](O)[C@@H](O)[C@@H]1O (some centres undefined) | inactive | inactive | inactive | inactive | inactive
8 | C/C=C(\C)C(=O)O[C@H]1[C@@H](O[C@]2(COC(=O)CC(C)C)O[C@H](COC(=O)C(C)CC)[C@@H](OC(C)=O)[C@@H]2O)O[C@H](COC(C)=O)[C@@H](O)[C@@H]1O (some centres undefined) | inactive | inactive | inactive | inactive | inactive
9 | C=C1OC2CC(C(=O)O)C=CC2NC1=O (centres undefined) | inactive | inactive | inactive | inactive | inactive
10 | C=C1CCC2C(C)(C(=O)O)CCCC2(C)C1CC/C(=C\CO)CO (centres undefined) | inactive | inactive | inactive | inactive | inactive
11 | CC(C)[N+]1(C)C2CCC1CC(OC(=O)C(CO)c1ccccc1)C2 (centres undefined) | inactive | inactive | inactive | inactive | inactive
12 | CC1=CC(=O)CC(C)(C)[C@@]1(O)CC[C@@H](C)O[C@@H]1O[C@H](CO)[C@@H](O)[C@H](O)[C@H]1O | inactive | inactive | inactive | inactive | inactive
13 | OC[C@@]1(O)CO[C@@H](OC[C@H]2O[C@@H](Oc3c[nH]c4ccccc34)[C@H](O)[C@@H](O)[C@@H]2O)[C@@H]1O | inactive | inactive | inactive | inactive | inactive
14 | COc1cc(O)cc(C)c1C(=O)OC1C(CO)OC(OC2C(O)C(O)C(O)C(O)C2O)C(O)C1O (centres undefined) | inactive | inactive | inactive | inactive | inactive
15 | COC(=O)[C@@H](O)[C@H]1[C@@]2(C)CC3(O)[C@@H](C(=O)[C@H]2O)[C@]24O[C@]25CC(=O)O[C@@H](c2ccoc2)[C@]5(C)CCC4[C@]13C (some centres undefined) | inactive | inactive | inactive | inactive | inactive
16 | Cc1onc(C(=O)N2CCN(C(c3ccc(Cl)cc3)c3ccc(Cl)cc3)CC2)c1[N+](=O)[O-] | inactive | inactive | inactive | inactive | inactive
17 | CC/C=C\[C@H](O)[C@H](O)C1=C(C)C(=O)[C@]2(O1)C(=O)N[C@@](OC)(C(=O)c1ccccc1)[C@@H]2O | inactive | inactive | inactive | inactive | inactive
18 | C/C=C/c1ccc2oc(-c3ccc(O)c(OC)c3)c(C)c2c1 | inactive | inactive | 26.9 µM (active) | inactive | inactive
19 | OC[C@H]1O[C@@H](Oc2cc(O)c3c(c2)O[C@@H](c2ccc(O)cc2)[C@H](O)C3)[C@H](O)[C@@H](O)[C@@H]1O | inactive | inactive | inactive | inactive | inactive
20 | CC1CC(=O)C2=C(CCC3(O)C(O)c4c(O)cccc4C(=O)C23O)C1 (centres undefined) | inactive | inactive | inactive | inactive | 
21 | CN1CCN(Cc2ccc(-c3cnc4[nH]cc(-c5ccc6[nH]ccc6c5)c4c3)cc2)CC1 | inactive | inactive | 6.75 µM (active) | inactive | inactive
22 | CC(C)C1=CC2C(CC[C@]2(C)O)[C@](C)(O)CC1 (some centres undefined) | inactive | inactive | inactive | inactive | inactive
23 | CC1C(=O)CC2C3CCC(C(=O)O)C12CC3(C)CO (centres undefined) | inactive | inactive | inactive | inactive | inactive
